# Source: PubChem BioAssay (National Center for Advancing Translational Sciences (NCATS))
# Shown are actives, neighbours in structure and some others; about 5.1% of the full set was active somewhere.
# Tau fibril FP: blocks human tau fibril formation measured by polarization; P10636; K18 P301L tau heparin fibrillization, Alexa594 FP, 6 h; Potency, µM (top dose mostly 57.7 µM), for the others: at the highest dose activity, negative = inhibition, actives largely listed as inhibitors; 280,000 tested, 0.39% active; also: potency is read from the fitted curve at half-maximal effect; nearly all actives have a fitted effect of over 55% in size
# Target sequence (P10636 561-689 P618L limits assumed): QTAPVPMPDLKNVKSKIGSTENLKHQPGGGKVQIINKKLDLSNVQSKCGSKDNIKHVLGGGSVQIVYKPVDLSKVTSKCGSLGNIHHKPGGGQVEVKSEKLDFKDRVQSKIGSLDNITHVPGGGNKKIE
#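 Steps: dispense K18 P301L tau (15 uM plus 0.24 uM Alexa 594 tracer, final) in pH 7 sodium acetate; add compound; add heparin (20 uM final); incubate 6 hr, 37 C; add ThT (30 uM final); after 1 hr ambient, read FP.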
# KDM4E inh: JMJD2E (human) inhibition | B2RXH2 | JMJD2E catalytic domain, FDH-coupled NADH fluorescence (FDH is formaldehyde dehydrogenase) | Potency, µM (titrated, usually from 57.1 µM), for inactives: at the top dose activity change, negative = inhibition, hits mostly inhibitors | 230,000 tested, 1.6% active; active = well fitted inhibition curve with a large enough effect, not every such curve was filed as active; inconclusive = small, poorly fitted or top-dose-only effect, or another doubt; inactive = no such curve, though single readings can be large or run the other way;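 also: potency is read from the fitted curve at half-maximal effect; 0% = wells with enzyme and -100% = buffer wells without enzyme; nearly all actives have a fitted effect of over 50% in size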
# Tau ThT inhib: tau fibrillization inhibition (ThT binding) | P10636 | 270,000 tested, 2.1% active | recombinant tau K18 P301L, heparin-induced fibrillization, ThT fluorescence | Potency, µM (highest dose often 57.4 µM), without a hit: top-dose activity, negative = inhibition, most hits filed as inhibitors; also: potency is read from the fitted curve at half-maximal effect; nearly all actives have a fitted effect of over 55% in size
#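 Tau K18 P301L fragment (15 uM unlabeled plus 0.24 uM Alexa 594-labeled) in 100 mM sodium acetate pH 7 with compound, fibrillization induced by 20 uM heparin for 6 hr at 37 C. Thioflavin T (30 uM) added, fluorescence read after 1 hr (ex 450, em 510 nm).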
# PNC inhibitor: inhibitors of perinucleolar compartment assembly. PC3M PTB-GFP, PNC prevalence imaging, 16 h; stronger effect = lower value. activity change (PNC), negative = inhibition, % at 10 µM. 140,000 tested, 3.1% active. AID 2417;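 active = readout at or below -70, meaning at least 70% loss of cells showing the perinucleolar compartment, a nuclear body marking cancer cells; inconclusive = readout between -30 and a set limit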;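 also: plate controls were DMSO wells for no effect and camptothecin positive control wells for full effect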
#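 PC3M cells stably expressing PTB-GFP, 750–1000 cells/well, treated 16 h at 37 °C with compound (23 nl of library stock), in duplicate. After paraformaldehyde fixation and Hoechst stain, imaged at 20x; PNC prevalence scored by image analysis.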
# Tau fluor cs: counter-screen for tau fibril formation inhibitors; tau K18 P301L Alexa594 fluorescence, heparin fibrillization; Potency, µM (titrated, usually from 57.7 µM), for the others: at the top dose activity change, negative = decrease; 280,000 tested, 0.93% active; also: potency is read from the fitted curve at half-maximal effect; nearly all actives have a fitted effect of over 55% in size
#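 Human tau K18 P301L (15 uM unlabeled, 0.24 uM Alexa 594-labeled) in 100 mM sodium acetate pH 7 with 20 uM heparin, 6 hr at 37 C. ThT 30 uM added, 1 hr ambient; Alexa 594 FP and total fluorescence read at 555/632 nm.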
# NPSR antag: blocks cAMP signaling of the human neuropeptide S receptor; CHO-NPSR cells, cAMP TR-FRET, antagonist mode; Potency, µM (highest dose often 38.3 µM), inactives show at the highest dose activity change, negative = inhibition, most hits filed as inhibitors; 220,000 tested, 1% active; Q6W5P4; AID 1461; also: potency is read from the fitted curve at half-maximal effect; nearly all actives have a fitted effect of over 50% in size
# Target sequence (Q6W5P4 whole entry, looked up): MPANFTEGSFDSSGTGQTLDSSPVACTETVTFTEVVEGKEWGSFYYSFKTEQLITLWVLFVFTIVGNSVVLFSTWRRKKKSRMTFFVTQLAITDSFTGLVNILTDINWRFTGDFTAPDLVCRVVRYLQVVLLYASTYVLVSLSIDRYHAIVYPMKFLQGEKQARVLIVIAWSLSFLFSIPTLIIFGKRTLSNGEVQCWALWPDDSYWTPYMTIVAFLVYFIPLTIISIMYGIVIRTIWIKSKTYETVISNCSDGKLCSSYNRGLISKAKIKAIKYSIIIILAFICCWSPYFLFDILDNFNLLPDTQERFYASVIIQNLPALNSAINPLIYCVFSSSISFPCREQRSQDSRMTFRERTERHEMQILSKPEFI
# Numbers without * were called inactive; u = inconclusive; x = no result shown; ! = repeats disagree; [ ] = another dose, or the depositor's remark. Unless noted, calls follow the shape of the dose curve; as a rule, active = well fitted curve in the direction sought with a large enough effect; inconclusive = small, poorly fitted or top-dose-only effect, or another doubt; inactive = no such curve, though single readings can be large; an effect the other way counts as inactive or inconclusive. Unless noted, % is scaled to controls: 0 for no effect and ±100 for the full control effect.
SMILES,Tau fibril FP,KDM4E inh,Tau ThT inhib,PNC inhibitor,Tau fluor cs,NPSR antag
O=[N+]([O-])c1cc(F)c(N2CCCCCC2)cc1N1CCNCC1,-1%,10%,u,x,-9%,2%
CC1Cc2c(cnc3c2CN(C)CC3)CO1 (stereo unspecified),-8%[11.6 µM],x,-2%[11.5 µM],x,-4%[11.6 µM],x
O=C(Nc1ccc(Br)cc1)c1ccc(F)c(S(=O)(=O)N2CCCc3ccccc32)c1,16µM*,x,-1%,x,7.1µM*[quencher],x
CCCc1cc2c(n1Cc1ccco1)C(C)C1CN(C(=O)c3ccccc3)C(C)(C(=O)OC)C21 (stereo unspecified),u,u,22µM*,x,-12%,x
C[C@@]12CC(c3ccoc3)OC(=O)C1CC[C@@]1(C)C2C2C=C[C@@]1(O)C(=O)O2 (stereo partly specified),u,-5%,u,x,-13%,x
CC(C)c1cccc(O)c(=O)c1,2%,7.9µM*,u,x,-17%,-35%
O=C(Nc1ccc(Br)cc1)c1cccc(S(=O)(=O)N2CCc3ccccc32)c1,u,x,10%,x,u,x
Cn1c(O)c(C=NCC2CCNCC2)c(=O)n(C)c1=O,-14%,u,-11%,79,-6%,12%
Cc1cccc(-n2nc(C)c(C(=O)N3CCN(c4ccccc4)CC3)c2-n2cccc2)c1,7%,x,u,x,-20%,x
FC(F)=C(F)CCSc1ncn[nH]1,6%,4.5µM*,5%,x,10%,11%
CC(C)C[C@H]1C(=O)N2CCC[C@@H]2[C@]2(O)O[C@](NC(=O)[C@@H]3C=C4c5cccc6[nH]c(Br)c(c56)C[C@H]4N(C)C3)(C(C)C)C(=O)N12,4%,u,u,x,u,x
O=C1NC(=O)N(CCC2=CCCCC2)C(=O)/C1=C\c1cccs1,-7%,1%,u,-86*,1%,u
O=C1NC(=O)C(=Cc2ccccc2OCCOc2ccc([N+](=O)[O-])cc2)C(=O)N1,u,-29%,u,x,-16%,-31%
Cn1cccc1-c1cccnc1,0%,x,-1%,x,-1%,x
COc1ccc(C(C)=O)cc1CC(C(=O)c1ccc(C)cc1)N(C)C (stereo unspecified),-3%,2%,-6%,17,-2%,14%
c1ccc2c(c1)Nc1ccccc1S2,7%,11%,u,-19,16µM*[quencher],-30%
CC1CC[C@@]2(OC1)O[C@@H]1[C@@H](O)[C@H]3C4CC[C@H]5C[C@@H](O[C@@H]6O[C@H](CO)[C@H](O[C@@H]7O[C@H](CO)[C@@H](O)[C@H](O[C@@H]8OC[C@@H](O)[C@H](O)[C@H]8O)[C@H]7O[C@@H]7O[C@H](CO)[C@@H](O)[C@H](O[C@@H]8O[C@H](CO)[C@@H](O)[C@H](O)[C@H]8O)[C@H]7O)[C@H](O)[C@H]6O)[C@H](O)C[C@]5(C)C4CC[C@]3(C)[C@H]1[C@@H]2C (stereo partly specified),1%,8%,-9%,x,-5%,x
CC(C)=CCCC1(C)C=Cc2c(O)c3c(c(CC=C(C)C)c2O1)OC12C(=CC4CC1C(C)(C)OC2(C/C=C(/C)C(=O)O)C4O)C3=O (stereo unspecified),u,-20%,18µM*,x,-25%,x
COc1cc(C(=O)N/N=C/c2ccc(OC(=O)N3CCOCC3)cc2)cc(OC)c1OC,2%,28µM*,-18%,-16,3%,16%
CCN(CC)c1nc2ccccc2nc1C(=O)Nc1cccc(C(C)=O)c1,-8%,x,u,x,-30%,x
Nc1c(C(=O)Nc2ccc(Cl)c(C(F)(F)F)c2)sc2nc3c(cc12)N1CCC3CC1,u,x,u,x,5µM*[quencher],x
C=C(C)c1cccc(C(C)(C)NC(=O)NC2CN3CCC2CC3)c1 (stereo unspecified),5%,0%,4%,-94*,7%,25%[46.1 µM]
O=C(NCCSc1c(-c2ccc(F)cc2)[nH]c2ccccc12)c1ccc(S(=O)(=O)N2CCOCC2)cc1,-5%,x,-1%,x,4.5µM*[quencher],x
CCOc1cccc(OCC)c2c(C)[n+](CC3CCCO3)c(C)c1-2 (stereo unspecified),u,u,20µM*,14,u,-9%[46.1 µM]
CC1=C(O)C(=O)[C@@H]2O[C@@H]2C1=O,20µM*,x,16µM*,x,u,x
SMILES,Tau fibril FP,KDM4E inh,Tau ThT inhib,PNC inhibitor,Tau fluor cs,NPSR antag
CCCCn1c(N)c(C(=O)OCCOC)c2nc3ccccc3nc21,-11%,u,x,x,-29%,-22%
Cc1cc(C)cc(N2C(=O)NC(=O)/C(=C\c3cccn3-c3ccccc3)C2=O)c1,4%,6%,-18%,u,0%,-55%
N[C@@H](CCl)C(=O)O,3%,-10%,-7%,x,-1%,-8%[46.1 µM]
CC(C)c1ccc(N2C(=O)NC(=O)/C(=C\C=C\c3ccco3)C2=O)cc1,u,-9%,u,x,-4%,4µM*
O=c1[nH]cc(COCC(F)(F)C(F)(F)C(F)(F)F)c(=O)[nH]1,1%,7%,7%,x,7%,13%
CCn1cc(C(=O)O)c(=O)c2cc(F)c(N3CCNCC3)cc21,8%,16µM*,-3%,u,-6%,u
COc1ccc2nc(N3CCN(C(=O)CS(=O)(=O)c4ccc(C)cc4)CC3)sc2c1,7%,x,u,x,-13%,x
C/C(=N\NC(=O)c1ccccc1)c1c(O)n(Cc2ccccc2)c(=O)[nH]c1=O,0%,25µM*,x,x,u,-6%
NCCc1cc(O)c(O)cc1O,25µM*,6.3µM*,7.1µM*,x,10µM*[quencher],x
